FLuc counter: inhibits or activates purified firefly luciferase, miR-21 counter-screen; purified FLuc, Km substrates, luminescence inhibition; Potency, µM (doses to about 57.5 µM), most hits filed as inhibitors; actives 6.9% (n = 360,000); AID 588342; further: nearly all actives have a fitted effect of over 55% in size
Target sequence (P08659 whole entry, looked up): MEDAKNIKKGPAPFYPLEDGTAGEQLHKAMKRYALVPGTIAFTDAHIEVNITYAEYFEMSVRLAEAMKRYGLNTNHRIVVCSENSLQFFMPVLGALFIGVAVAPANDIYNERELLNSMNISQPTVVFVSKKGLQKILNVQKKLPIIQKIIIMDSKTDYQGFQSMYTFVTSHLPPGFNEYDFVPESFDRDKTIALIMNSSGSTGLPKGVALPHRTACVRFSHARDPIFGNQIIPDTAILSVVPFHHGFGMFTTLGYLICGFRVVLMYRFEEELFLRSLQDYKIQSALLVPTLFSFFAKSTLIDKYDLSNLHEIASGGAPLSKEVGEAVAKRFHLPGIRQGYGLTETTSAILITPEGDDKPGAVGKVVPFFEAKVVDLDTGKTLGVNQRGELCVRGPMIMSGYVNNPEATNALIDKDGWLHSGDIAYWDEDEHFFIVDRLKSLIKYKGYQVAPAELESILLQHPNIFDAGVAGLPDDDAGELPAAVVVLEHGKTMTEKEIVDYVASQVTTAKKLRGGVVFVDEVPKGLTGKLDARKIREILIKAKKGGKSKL
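Purified P. pyralis luciferase, 10 nM final, with Km-level 10 uM D-luciferin and 10 uM ATP in 50 mM Tris acetate pH 7.5, 10 mM Mg acetate, 0.01% Tween-20, 0.05% BSA; 6-point qHTS titration about 60 µM downward; luminescence read.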
ELG1 genotoxic: induces genotoxicity in HEK293T cells with luciferase-tagged ELG1. HEK293T ELG1-luciferase reporter, luminescence, 16 h. Potency, µM (titrated, usually from 46 µM), most hits filed as activators. actives 1.3% (n = 330,000). AID 504466; further: nearly all actives have a fitted effect of over 60% in size
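DMSO vehicle served as control against compound-treated ELG1-luciferase HEK293T cells; exposure lasted 16 hr at 37 °C and 5% CO2, followed by ONE-Glo luminescence detection after 30 min.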
SMN2 splice up: enhancers of SMN2 splice variant expression | AID 1458 | actives 2.8% (n = 210,000) | HEK293 SMN2-luciferase splicing reporter, luminescence, 30-36 h | Potency, µM (series often up to 46.1 µM), actives largely listed as activators; further: nearly all actives have a fitted effect of over 55% in size
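qHTS luciferase splicing reporter: luminescence rises when SMN2 exon 7 is included in transfected HEK293 cells. Compound exposure lasted 30-36 h at 37C, with 4.5 mM final sodium butyrate as control, followed by a ONE-Glo read.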
Rab9 prom act: Rab9 promoter activation; Huh7 Rab9 promoter-luciferase reporter, luminescence, 24 h; Potency, µM (top dose mostly 9.22 µM), hits mostly activators; actives 2.8% (n = 320,000); AID 485297; further: nearly all actives have a fitted effect of over 60% in size
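Luminescence read-out: Huh7 cells stably expressing Rab9-luciferase, treated 24 h with compound at 37 °C, then lysed with luciferase reagent for 10 min at ambient before reading.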
NPC1 promoter act: activates the NPC1 promoter; Huh7 NPC1 promoter luciferase reporter, 24 h; Potency, µM (titrated, usually from 9.22 µM), most hits filed as activators; actives 2.4% (n = 320,000); further: nearly all actives have a fitted effect of over 60% in size
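NPC1 promoter–luciferase Huh7 cells; 24 h compound; luminescence.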
Numbers stand for hits; n = inactive; u = inconclusive; x = no result shown; [ ] = dose if it differs, or a comment. Shown are actives, neighbours in structure and some others; about 7.4% of the full set was active somewhere. The call rests on the fitted dose curve; in most records, active means well fitted curve in the direction sought with a large enough effect; inconclusive means small, poorly fitted or top-dose-only effect, or another doubt; inactive means no such curve, though single readings can be large; an effect the other way counts as inactive or inconclusive.

SMILES | FLuc counter | ELG1 genotoxic | SMN2 splice up | Rab9 prom act | NPC1 promoter act
Cc1c(C)n(Cc2ccc(F)cc2)c2ccc(C(=O)NCc3ccco3)cc12 | n | x | x | x | x
COc1ccc(/C=N/NC(=O)c2cc3c(ccc4ccccc43)o2)cc1OC | 10.7µM | n | x | n | n
c1ccc(-c2csc(Nc3ccc4c(c3)OCCO4)n2)cc1 | 0.536µM | x | 3.98µM | x | x
CCc1ccc(NC(=O)CSc2nnc3[nH]c(=O)cc(-c4ccccc4)n23)cc1 | 1.51µM | x | x | x | x
CN1C(=O)S/C(=C/c2ccc(OCc3cccc(C(=O)O)c3)cc2)C1=O | 2.7µM | u | x | 0.28µM | 0.4µM
O=C(Nc1ccccc1F)c1ccc(Cn2nc(N3CCN(c4ccccc4)CC3)ccc2=O)o1 | n | x | x | x | x
Cc1ccc2c(c1)cc1c(=O)[nH]ncn12 | 21.3µM | u | n | u | u
O=C(COC(=O)c1cccs1)c1ccc2c(c1)OCCO2 | 0.076µM | 10µM | n | 0.32µM | 1.6µM
CCOC(=O)N1CCN(c2ccc(S(=O)(=O)N3CCOCC3)cn2)CC1 | x | n | x | x | x
C[C@H]([C@H](C)N1CC(=O)NC(=O)C1)N1CC(=O)NC(=O)C1 | x | x | n | x | x
Cc1ccsc1/C=N/n1cnc2sc(C)c(C)c2c1=O | 11µM | n | n | u | u
O=C(NN=C1CCCCCC1)c1cc(-c2ccccc2)nc2ccccc12 | 17µM | n | n | n | n
CC1=NN(CCC#N)C(=O)/C1=C/c1ccc(N(C)C)cc1 | 19µM | n | n | n | n
COC(=O)c1ccc(COc2ccc(/C=N/N3CCN(C)CC3)cc2)cc1 | 24µM | u | 5.6µM | 1.1µM | u
Cc1ccc(CCNS(=O)(=O)c2c(C)nc3sc(C)c(C)n3c2=O)cc1 | n | x | x | x | x
O=C1c2ccccc2C(=O)C1c1ccncc1 | 3.4µM | 3.2µM | 7.9µM | 0.5µM | 1.3µM
COc1ccc(OC)c(CNC(=O)C(C)n2c(C)c3cnn(-c4ccccc4)c(=O)c3c2C)c1 (stereo not given) | n | x | n | x | x
Cc1cc(-n2c(C)cc(C(=O)COc3ccc4ccc(=O)oc4c3)c2C)no1 | 17µM | n | n | n | n
Cc1ccccc1NC(=O)c1nc2nccc(C)n2n1 | u | u | 14.1µM | 3.55µM | u
COc1ccc(C(CNC(=O)c2cccc3cccnc23)N(C)C)cc1 (stereo not given) | n | n | x | n | n
Fc1ccc(-c2nnc(-c3ccc(Cl)cc3Cl)o2)cc1 | 0.48µM | 1.6µM | 1µM | 0.32µM | 0.22µM
COCCn1c(C)cc(C(=O)COC(=O)c2cncc(Br)c2)c1C | 7.57µM | u | n | u | u
CCOc1ccc(NC(=O)c2cc3sc(Cl)cc3n2CC)cc1 | n | x | n | x | x
CCCc1ccc(OCc2ccc(C(=O)O)o2)c(OC)c1 | 4.8µM | u | 2.5µM | 0.32µM | 0.45µM
CCn1c(CSc2nc3ccccc3s2)nc2ccccc21 | 24µM | n | n | n | n
SMILES | FLuc counter | ELG1 genotoxic | SMN2 splice up | Rab9 prom act | NPC1 promoter act
Cc1oc2c(C)c3oc(=O)c(CCC(=O)N4CCC(C(=O)NCCC(=O)O)(c5ccccc5)CC4)c(C)c3cc2c1C | n | n[9.26 µM] | x | n | n
CCN(CC)CCCC(C)Nc1nc(C)cc(Nc2ccc3nc(C)cc(N)c3c2)n1 (stereo not given) | x | x | n | x | x
COCCCNC(=O)c1cc2cc(S(=O)(=O)N3CCCCC3)ccc2n1C | n | x | x | x | x
COc1cc(C)ccc1OCc1cc(C(=O)N2CCN(C)C[C@@H]2c2ccccc2)no1 | u | n | x | u | n
COCC(=O)N1CCC2(CC1)CN(C(=O)Nc1ccccc1)C2 | x | x | n | x | x
COc1ccc(N2CC(NC(=O)Cc3cccs3)CC2=O)cc1OC (stereo not given) | n | x | x | x | x
CC1CC1C(=O)Nc1nc2ccc(S(C)(=O)=O)cc2s1 (stereo not given) | n | n | x | n | n
O=C(Oc1ccc(OC(=O)C2CCC2)cc1)C1CCC1 | u | n | n | n | n
CCOc1ccc(NC(=O)CSc2nnc3c(C)cc4ccccc4n23)cc1 | n | x | x | x | x
Cc1ccc2nc(NC(=O)c3ccc4ncsc4c3)sc2c1 | 0.95µM | 2.9µM | 7.1µM | 1.3µM | 1.6µM
C/C=C/c1ccccc1OCc1ccc(C(=O)O)o1 | n | n | x | n | n
O=C(Nc1nonc1-c1ccc(Cl)cc1)c1ccccc1F | n | x | n | x | x
CCc1ccc2nc(N)sc2c1 | 10.7µM | u | 20µM | 3.55µM | 2.24µM
O=C(Nc1nc2nc(-c3ccccc3)cc(=O)n2[nH]1)c1ccc(F)cc1 | u | x | n | n | n
O=C(NCc1cccc(Cl)c1)c1ccc(NC(=O)N2CC3CCCN3c3ccccc32)cc1 (stereo not given) | n | x | x | x | x
CCN(CC)CCN(C(=O)c1ccc(C(=O)OC)cc1)c1nc2ccc(Cl)cc2s1 | n | x | x | x | x
c1ccc(-n2ncc3c(N4CCCCC4)ncnc32)cc1 | 0.27µM | 0.46µM | n | u | 0.32µM
COc1ccc(C2=NOC(CN3C(=O)c4ccccc4S3(=O)=O)C2)cc1 (stereo not given) | 2.1µM | u | u | 0.89µM | 1.3µM
COc1ccc(-c2cc3c(=O)n(CC(=O)NCCCN4CCC(N5CCCCC5)CC4)ncn3n2)cc1 | 11µM | n | x | n | u
O=C(Cn1ccc([N+](=O)[O-])n1)N1CCCc2ccccc21 | 17µM | u | n | n | n
CCN(CC)c1ccc(/C=N/NC(=O)Cc2cccs2)cc1 | 27µM | n | n | n | n
Cc1nc2nc(NC(=O)CC(C)C)[nH]n2c(=O)c1Cc1ccccc1 | n | x | n | x | x
CCCc1cc(C(=O)NNC(=S)Nc2cccc(C)c2)cs1 | 10.7µM | n | 5.62µM | 2.51µM | u
C[C@@H](C[C@H](N)C(=O)O)C(=O)O | x | x | n[9.22 µM] | x | x
O=C(Nc1ccccc1)Nc1ncc([N+](=O)[O-])s1 | 1.51µM | u | 3.98µM | u | u
SMILES | FLuc counter | ELG1 genotoxic | SMN2 splice up | Rab9 prom act | NPC1 promoter act
O=C(Nc1ccc(S(=O)(=O)Nc2ncccn2)cc1)c1ccccc1NS(=O)(=O)c1ccc(F)cc1 | u | n | n | n | n
CCN1C(=O)[C@@H]2[C@H](C1=O)[C@@H]1C[C@H]3C(=O)N(CC)C(=O)[C@H]3[C@@H]3C1=C(C(=O)N1C(=O)O/C(=N\CC4CC4)[C@]31C)[C@@H]2C | x | x | n | x | x
COc1ccc2c(c1)c1c(c(=O)n(-c3ccc(F)c(Cl)c3)c(=O)n1CC(N)=O)n2C | n | x | x | x | x
O=C(O)Cn1cc(/C=c2/sc3nc4ccccc4n3c2=O)c2ccccc21 | 10.7µM | n | n | n | n
Cc1ccc2nc(NC(=O)c3ccc4c(c3)OCO4)sc2c1 | 0.95µM | n | 11µM | 1.1µM | 1.6µM
Cc1cccc(OCC(=O)O/N=C(\N)c2ccccn2)c1C | 9.5µM | u | u | u | u
COc1cccc(/C=C/C(=O)c2cccc([N+](=O)[O-])c2)c1 | 8.5µM | u | n | n | n
Cc1ccc(NC(=O)COC(=O)CCc2ccccc2)c(Cl)c1 | 17µM | n | x | n | n
COc1ccc(/C=N/c2oc(C)c(C)c2C#N)c(OC)c1 | n | n | x | n | n
Cc1ccc(-c2cc(C(=O)NCc3ccccc3)c3c(-c4ccc(C)cc4)[nH]nc3n2)cc1 | n | x | x | x | x
COc1ccc(-c2cn3nc(N4CCCC(C(=O)Nc5ccc(Cl)cc5C)C4)sc3n2)cc1 (stereo not given) | n | x | x | x | x
O=C(c1cccc([N+](=O)[O-])c1)N1CCN(c2ccc(Nc3ccccc3)nn2)CC1 | n | x | x | x | x
CNc1nc(-c2ccc([N+](=O)[O-])cc2)cs1 | 12µM | n | n | u | u
COc1ccc(C=NNC(=O)c2ccccc2OCc2ccc(F)cc2)c(OC)c1 | x | n | x | x | x

Compound activity as filed in PubChem.
